HT1080-NT tox: kills 2HG-producing HT-1080-NT fibrosarcoma cells; 360,000 tested, 1.6% active; Potency, µM (top dose mostly 46.1 µM), for inactives: top-dose activity, negative = less viability, most hits filed as cytotoxic; AID 686970; HT-1080-NT fibrosarcoma viability, CellTiter-Glo ATP luminescence, 48 h;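 further: NT is the 2HG producing partner of a matched IDH1 knockdown line; potency means the concentration at half of the fitted maximal effect; 0% = DMSO-treated cells and -100% = media-only wells without cells; nearly all actives have a fitted effect of over 55% in size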
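HT-1080-NT fibrosarcoma cells (2HG-overproducing), 750 cells/well in RPMI with 5% FBS, dosed after 2 h and incubated 48 h at 37C. CellTiter-Glo luminescence normalized to DMSO and no-cell wells; concentration-response curves fitted and classed.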
DT40 TDP1 no CPT: qHTS for Inhibitors of human tyrosyl-DNA phosphodiesterase 1 (TDP1): qHTS in cells in absence of CPT. DT40 Tdp1-/- hTDP1 cells, no CPT, ATP luminescence, 48 h. Potency, µM (highest dose often 46.2 µM), for inactives: at the highest dose activity change, negative = growth inhibition, most hits filed as inhibitors. 420,000 tested, 15% active. AID 686978, 2013; further: potency means the concentration at half of the fitted maximal effect; nearly all actives have a fitted effect of over 55% in size
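Growth of hTDP1-complemented DT40 Tdp1-knockout cells is measured by ATP luminescence after at least 48 hr compound exposure at 37 °C, with DMSO substituting for the 20 nM CPT used in the parallel screen.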
DT40 TDP1 CPT: DT40-hTDP1 cell growth loss with CPT | chicken DT40 Tdp1-/-;hTDP1 cells + 20 nM CPT, ATP luminescence, 48 h | Potency, µM (series often up to 46.2 µM), for inactives: at the highest dose activity change, negative = growth inhibition, actives largely listed as inhibitors | 420,000 tested, 12% active; further: potency means the concentration at half of the fitted maximal effect; nearly all actives have a fitted effect of over 55% in size
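Chicken DT40 Tdp1-/- cells complemented with human TDP1, 400 cells/well, exposed to compounds plus 20 nM camptothecin for at least 48 h at 37 C; viability read as ATP content by CellTiter-Glo luminescence.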
IL-1B inflam inh: blocks inflammasome-driven IL-1 beta release | THP-1 LPS/ATP IL-1B secretion, AlphaLISA, 16 h; hits give low values | activity change, % at 57.5 µM | 360,000 tested, 4.7% active | AID 743279; in the data active means activity change below about -50%; inconclusive means mostly about -30% to -49%
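THP-1 cells pretreated 1 hr with compounds (up to 57.5 uM final), then stimulated with LPS (250 ng/mL final) plus ATP (1.25 mM final); secreted IL-1B measured by AlphaLISA after 16 hr, decreased signal indicating inhibition.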
HT1080 IDH1KD tx: toxicity to HT-1080 IDH1 knockdown cells (counter line); HT-1080 IDH1 knockdown viability, ATP luminescence, 48 h; 360,000 tested, 2% active; Potency, µM (series often up to 46.1 µM), for inactives: at the top dose activity, negative = toxicity, most hits filed as cytotoxic;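 further: potency means the concentration at half of the fitted maximal effect; 0% = DMSO wells and -100% = cell-free medium wells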
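CellTiter-Glo luminescence after 48 h compound exposure at 37 degrees C of IDH1-knockdown HT-1080 cells in 5% FBS RPMI. %Activity scaled between DMSO wells and cell-free media wells, with curves fitted and assigned curve classes.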
Starred values were filed as active, the others as inactive; i = inactive; ? = inconclusive; / = no result shown; [ ] = another dose, or the depositor's remark. In the library only some 19% were active in any assay of this set; here they are far more common. Unless noted, the call rests on the fitted dose curve; in most records, active means well fitted curve in the direction sought with a large enough effect; inconclusive means small, poorly fitted or top-dose-only effect, or another doubt; inactive means no such curve, though single readings can be large; an effect the other way counts as inactive or inconclusive. Unless noted, on the % scale 0 is the no-effect control and ±100 the full control effect.

SMILES	HT1080-NT tox	DT40 TDP1 no CPT	DT40 TDP1 CPT	IL-1B inflam inh	HT1080 IDH1KD tx
O=C(COc1ccccc1)Nc1cccc(-c2ccc(N3CCOCC3)nn2)c1	-10%	9.2µM*	?	-14	-1%
Cc1ccc(-c2cn3c(n2)sc2cc(C(=O)NC4CCCCCC4)ccc23)cc1	/	16µM*	10µM*	/	/
CC(=O)c1ccc(OCC(=O)OCC(=O)N(CC(C)C)c2c(N)n(Cc3ccccc3)c(=O)[nH]c2=O)cc1	-1%	-2%	11%	3	8%
O=C(COC(=O)c1ccccn1)NCCCc1ccccc1	2%	10%	-2%	7	-4%
O=C(NN=Cc1ccc(N2CCOCC2)s1)c1ccc([N+](=O)[O-])cc1	-10%[9.24 µM]	18µM*	?	?	2%
CSC[C@@H]1NC(=S)N(c2ccc(C)cc2)C1=O	-8%	2.3µM*	5.2µM*	0	3%
COc1ccc(NC(=O)c2cc(-c3cc(Cl)ccc3O)n[nH]2)c(OC)c1	-22%	-37%	-7%	-11	?
Cc1ccccc1-c1noc(-c2ccccc2C(=O)NCC2CCCO2)n1 (configuration not stated)	2%	18µM*	?	5	0%
CCN(Cc1ccc(C#CCCO)cc1)CC1CCCN(CCc2cccc(F)c2)C1 (configuration not stated)	-23%	21µM*	?	-23	-21%
Cc1ccc(C(=O)NCc2ccc(N(C)C)cc2)cc1NC(=O)c1nsc2ccccc12	/	16µM*	?	/	/
COC(=O)C1C2OC(C(Br)C2Br)C1C(=O)OC (configuration not stated)	11%	5%	11%	27	1%
O=C(NNc1ccc(F)cc1F)c1cccs1	-30%	-25%	1%	/	?
COc1ccc(-c2cc(-c3ccccc3)c(C#N)c(SCC(O)CS(=O)(=O)Cc3ccccc3)n2)cc1 (configuration not stated)	/	-27%	?	/	/
CN(C)CCCNC(=O)c1cc(C(=O)c2ccc(F)cc2)c[nH]1	0%	-4%	4%	-29	2%
COc1ccc(S(=O)(=O)Cc2ccc(C(=O)NCc3ccccc3OC)o2)cc1	-10%	-24%	21µM*	-8	-5%
CCOc1ccccc1NC(=O)Cn1c(=O)nc(-c2ccccc2F)c2cc(Cl)ccc21	/	21µM*	?	/	/
CC(=O)N1CSCC1C(=O)NNS(=O)(=O)c1cccc(C(F)(F)F)c1 (configuration not stated)	0%	-9%	12%	-2	-1%
Cc1cc(C)c2c(CC(=O)Nc3c(C(=O)c4ccc(F)cc4)oc4ccccc34)coc2c1	/	-2%	-2%	/	/
Cc1cc(C)nc(Sc2ccc([N+](=O)[O-])cc2[N+](=O)[O-])n1	?	1µM*	1.3µM*	-60*	?
COCCCNC(=O)C[C@H]1C[C@H](C(=O)N2CCOCC2)[C@@]2(C)c3[nH]c4ccc(Cl)cc4c3CCN2C1=O	-2%	-11%	?	-11	-8%
S=c1[nH]nc(Cc2ccc(Br)cc2)n1/N=C/c1ccc(Cl)cc1	-20%	?	?	-63*	-26%
CC1Sc2n(c3ccccc3[n+]2C)N=C1c1ccccc1 (configuration not stated)	-23%	1.5µM*	1.5µM*	-5	7.3µM*
CCN(CC)S(=O)(=O)c1nnc(NC(=O)c2ccc(C)cc2)s1	/	?	-16%	/	/
C/C(=N\NC(=S)NCc1ccccc1)c1ccc2ccccc2c1	0%	7.3µM*	6.5µM*	16	-8%
CC(C)(C)n1nnnc1C(c1cccs1)N1CCN(C/C=C/c2ccccc2)CC1 (configuration not stated)	-3%	?	?	-10	-9%
CCCCNS(=O)(=O)c1ccc2nc(SCC(=O)Nc3ccccc3Cl)[nH]c2c1	?	?	?	-25	?
OCc1cccc(-c2cnc3c(Nc4cccc(OC(F)(F)C(F)F)c4)nccn23)c1	?	16µM*	?	-16	?
c1ccc(-c2nc(N3CCCCCC3)nc(-n3ccnc3)n2)cc1	-1%	?	?	-3	0%
